In PubChem BioAssay AID1159580 (chemical genetic matrix, 2015):
Where “and” joins values, the source holds several entries; their conditions need not be identical. Identical values can stand only once. Among all 5,500 compounds or so, about 2,000 (36%) were called active. Not shown: some 18% with an inconclusive outcome. Cut-off read from the data, not from the text of the source: active = normalized growth mostly below about 0.91 (no sharp cut-off); inconclusive = no clear call, values can overlap the other calls; inactive = mostly above about 0.92. Some of the results follow.

Assay: chemical genetic growth profiling, strain panel (AID 1159580);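 note: tested at 20 µM; growth read once vehicle control cultures reached saturation at 30 °C; 1 = growth at the plate median or of vehicle wells; lower values mean less growth of the strain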
Settings: S. cerevisiae deletion strains, growth OD

Measured: normalized growth

CCOC(=O)C1=C(C)NC(C)=C(C(=O)OC)C1c1cccc([N+](=O)[O-])c1 (stereo unspecified)
inactive: locus YAL013W, strain DEP1, stronger effect = lower value 1 and 0.987 | locus YAL021C, strain ccr4, stronger effect = lower value 0.996 | locus YAL026C, strain drs2, stronger effect = lower value 1.01 | locus YAL030W, strain snc1, stronger effect = lower value 0.997 | locus YBL061C, strain skt5, stronger effect = lower value 1 | locus YBR009C, strain hhf1, stronger effect = lower value 1.01 | locus YBR021W, strain FUR4, stronger effect = lower value 0.977 | locus YBR023C, strain chs3, stronger effect = lower value 0.999 | locus YBR171W, strain sec66, stronger effect = lower value 1.01 | locus YBR229C, strain ROT2, stronger effect = lower value 1.01 | locus YBR231C, strain swc5, stronger effect = lower value 0.999 | locus YBR279W, strain paf1, stronger effect = lower value 1.01 | locus YCL011C, strain gbp2, stronger effect = lower value 0.995 | locus YCL016C, strain dcc1, stronger effect = lower value 1.01 | locus YCL029C, strain bik1, stronger effect = lower value 1.01 | locus YCL061C, strain MRC1 (second series), stronger effect = lower value 0.985 | locus YCL061C, strain MRC1, stronger effect = lower value 1.01 | locus YCL069W, strain vba3, stronger effect = lower value 1.01 | locus YCR088W, strain abp1, stronger effect = lower value 1.01 | locus YDL005C, strain med2, stronger effect = lower value 1.01 | locus YDL035C, strain GPR1, stronger effect = lower value 1 | locus YDL040C, strain nat1, stronger effect = lower value 1 | locus YDL074C, strain BRE1, stronger effect = lower value 0.988 | locus YDL101C, strain DUN1, stronger effect = lower value 1 | locus YDL134C, strain PPH21, stronger effect = lower value 1 | locus YDL185W, strain tfp1, stronger effect = lower value 0.996 | locus YDL192W, strain arf1, stronger effect = lower value 1 | locus YDR001C, strain nth1, stronger effect = lower value 1.01 | locus YDR069C, strain doa4, stronger effect = lower value 1.01 | locus YDR101C, strain arx1, stronger effect = lower value 0.997 | locus YDR137W, strain rgp1, stronger effect = lower value 0.98 | locus YDR150W, strain NUM1, stronger effect = lower value 1 | locus YDR159W, strain sac3, stronger effect = lower value 1.01 | locus YDR162C, strain NBP2, stronger effect = lower value 0.945 | locus YDR195W, strain ref2 1.03 | locus YDR297W, strain sur2, stronger effect = lower value 1 | locus YDR318W, strain mcm21, stronger effect = lower value 1.02 | locus YDR334W, strain swr1, stronger effect = lower value 1.02 | locus YDR335W, strain msn5, stronger effect = lower value 1.02 | locus YDR363W, strain ESC2, stronger effect = lower value 1 | locus YDR388W, stronger effect = lower value 1.01 | locus YDR392W, strain spt3, stronger effect = lower value 0.946 | locus YDR502C, strain sam2, stronger effect = lower value 1 | locus YEL003W, strain gim4, stronger effect = lower value 1.01 | locus YEL037C, strain rad23, stronger effect = lower value 1.01 | locus YEL061C, strain CIN8 (second series), stronger effect = lower value 1.01 | locus YEL061C, strain CIN8, stronger effect = lower value 0.994 | locus YER002W, strain NOP16, stronger effect = lower value 0.933 | locus YER015W, strain faa2, stronger effect = lower value 1.02 | locus YER016W, strain bim1, stronger effect = lower value 1.01 | locus YER110C, stronger effect = lower value 1.01 | locus YER111C, strain swi4, stronger effect = lower value 1.02 | locus YER155C, strain BEM2 (second series), stronger effect = lower value 1.03 | locus YER155C, strain BEM2, stronger effect = lower value 0.997 | locus YER167W, strain BCK2, stronger effect = lower value 1 | locus YFR010W, strain ubp6, stronger effect = lower value 1.02 | locus YGL078C, strain dbp3, stronger effect = lower value 1.01 | locus YGL086W, strain mad1, stronger effect = lower value 1.02 | locus YGL167C, strain pmr1, stronger effect = lower value 1 | locus YGL173C, strain kem1, stronger effect = lower value 1.01 | locus YGL227W, strain vid30, stronger effect = lower value 1.01 | locus YGL240W, strain doc1, stronger effect = lower value 0.994 | locus YGL248W, strain PDE1, stronger effect = lower value 0.998 | locus YGL253W, strain hxk2, stronger effect = lower value 1 | locus YGR078C, strain PAC10, stronger effect = lower value 0.977 | locus YGR135W, strain pre9, stronger effect = lower value 0.977 | locus YGR229C, strain SMI1, stronger effect = lower value 0.961 and 1 | locus YGR252W, strain gcn5, stronger effect = lower value 1.02 | locus YHR013C, strain ard1, stronger effect = lower value 1.03 | locus YHR027C, strain rpn1, stronger effect = lower value 1.01 | locus YHR030C, strain SLT2, stronger effect = lower value 1.01 | locus YHR079C, strain IRE1 (second series), stronger effect = lower value 1 | locus YHR094C, strain hxt1, stronger effect = lower value 0.994 | locus YHR129C, strain ARP1, stronger effect = lower value 1.01 | locus YHR142W, strain chs7, stronger effect = lower value 0.976 | locus YHR200W, strain rpn10, stronger effect = lower value 1 | locus YIL066C, strain RNR3, stronger effect = lower value 1.02 | locus YIL073C, strain SPO22, stronger effect = lower value 1.04 | locus YIL125W, strain kgd1, stronger effect = lower value 0.999 | locus YIR030C, strain dcg1, stronger effect = lower value 0.999 | locus YJL092W, strain hpr5, stronger effect = lower value 1 | locus YJL095W, strain BCK1 (second series), stronger effect = lower value 1.01 | locus YJL095W, strain BCK1, stronger effect = lower value 0.994 | locus YJL115W, strain asf1, stronger effect = lower value 1.02 | locus YJL129C, strain trk1, stronger effect = lower value 0.992 | locus YJL134W, strain LCB3, stronger effect = lower value 1 | locus YJL154C, strain vps35, stronger effect = lower value 1.02 | locus YJL164C, strain tpk1, stronger effect = lower value 1.01 | locus YJL166W, strain qcr8, stronger effect = lower value 1.01 | locus YJL168C, strain set2, stronger effect = lower value 1.01 | locus YJL187C, strain SWE1 (second series), stronger effect = lower value 1.01
